Experimental data as given in PubChem BioAssay (NCI).
Compounds without any hit were thinned out: in the full panel of roughly 79,000, 15% have a hit. Activity calls are given as the source filed them. Rule as the data show it: active = growth inhibition above about 70%; inactive = the rest. Where a SMILES comes first, the peptide text is derived from it. The star is where a group is joined. X7 = Clc1c(Cl)c(Cl)c(O*)c(Cl)c1Cl; Boc = CC(C)(C)OC(=O)*; OBn = c1ccc(CO*)cc1; Bn = c1ccc(C*)cc1

What was measured:
[1] = NCI Yeast Anticancer Drug Screen. Data for the rad50 strain (AID 155);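 also: 0% = growth of vehicle-only cultures of the same strain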; conditions: S. cerevisiae rad50 strain growth inhibition, active compounds read high
Procedure, shortened: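 A DNA repair-deficient yeast mutant serves as the test organism; compound-induced growth inhibition is calculated against vehicle-treated cells.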

[2] = NCI Yeast Anticancer Drug Screen. Data for the mec2-1 strain (AID 157); conditions: S. cerevisiae mec2-1 strain, active compounds read high
Procedure, shortened: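 Yeast mec2-1 mutant treated with compound. Readout: growth inhibition vs vehicle controls.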

[3] = NCI Yeast Anticancer Drug Screen. Data for the sgs1 mgt1 strain (AID 161);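 also: 0% = growth of cultures given vehicle only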; conditions: S. cerevisiae sgs1 mgt1 strain, active compounds read high
Procedure, shortened: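 Mutant yeast exposed to compound; growth scored against vehicle-only wells.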

[4] = NCI Yeast Anticancer Drug Screen. Data for the cln2 rad14 strain (AID 165);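 also: 0% = growth equal to vehicle treated cultures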; conditions: S. cerevisiae cln2 rad14 strain, active compounds read high
Procedure, shortened: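 cln2 rad14 yeast strain; compound exposure; growth inhibition read vs vehicle controls.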

[5] = NCI Yeast Anticancer Drug Screen. Data for the bub3 strain (AID 167); conditions: S. cerevisiae bub3 mutant strain, active compounds read high
Procedure, shortened: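 Inhibition values come from growth of compound-treated mutant yeast normalised to vehicle-treated controls.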

[6] = NCI Yeast Anticancer Drug Screen. Data for the mlh1 rad18 strain (AID 175); conditions: S. cerevisiae mlh1 rad18 strain growth inhibition, active compounds read high
Procedure, shortened: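 Yeast w/ defined DNA-repair lesions; compound exposure; growth vs vehicle controls → % inhibition.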

[7] = at 5.0 µM (retest, dose inferred, filed as 0.5)
[8] = at 50.0 µM (retest, dose inferred, filed as 5.0)

Measured: growth inhibition

COC(=O)CCC(=O)c1ccc2c(c1)CC1(Cc3ccccc3C1)C2
inactive: [1]; [7] 20% | [1]; [8] 29% | [1]; at 50.0 µM 14.4% | [2]; [7] 24% | [2]; [8] 21% | [2]; at 50.0 µM 3.85% | [3]; [7] 24% | [3]; [8] 46% | [3]; at 50.0 µM 15.3% | [4]; [7] 14% | [4]; [8] 8% | [4]; at 50.0 µM 17.6% | [5]; [7] 25% | [5]; [8] 44% | [5]; at 50.0 µM 41.4% | [6]; [7] 29% | [6]; [8] 30% | [6]; at 50.0 µM 12.1%

CCCCCCCCCCOC(=O)c1cc[n+](C)cc1
inactive: [1]; [7] -4% | [1]; [8] -5% | [1]; at 50.0 µM 13.8% | [2]; [7] 7% | [2]; [8] 6% | [2]; at 50.0 µM 9.5% | [3]; [7] -5% | [3]; [8] 0% | [3]; at 50.0 µM -1.75% | [4]; [7] -3% | [4]; [8] -4% | [4]; at 50.0 µM 46.1% | [5]; [7] -5% | [5]; [8] -6% | [5]; at 50.0 µM -0.65% | [6]; [7] -2% | [6]; [8] -1% | [6]; at 50.0 µM -18.9%

CC(C)CC(NC(=O)C(CCC(=O)OCc1ccccc1)NC(=O)OC(C)(C)C)C(=O)NC(COCc1ccccc1)C(=O)NC(Cc1ccccc1)C(=O)Oc1c(Cl)c(Cl)c(Cl)c(Cl)c1Cl (stereo not given) (Boc-E(OBn)LS(Bn)F-X7; configuration not given here)
active: [1]; at 50.0 µM 80.5% | [2]; at 50.0 µM 84.8% | [3]; [8] 80% | [3]; at 50.0 µM 82.8% | [4]; at 50.0 µM 85.3% | [5]; [8] 84% | [5]; at 50.0 µM 78% | [6]; [8] 76% | [6]; at 50.0 µM 79.6%
inactive: [1]; [7] 39% | [1]; [8] 58% | [2]; [7] 36% | [2]; [8] 56% | [3]; [7] 38% | [4]; [7] 26% | [4]; [8] 53% | [5]; [7] 34% | [6]; [7] 42%

O=C(N/C(=C\c1ccc(Cl)cc1)c1nc2ccccc2s1)c1ccccc1
inactive: [1]; [7] 34% | [2]; [7] 32% | [3]; [7] 54% | [4]; [7] 15% | [5]; [7] 30% | [6]; [7] 28%
active: [1]; [8] 95% | [1]; at 50.0 µM 98.3% | [2]; [8] 97% | [2]; at 50.0 µM 98.1% | [3]; [8] 97% | [3]; at 50.0 µM 98.8% | [4]; [8] 96% | [4]; at 50.0 µM 98% | [5]; [8] 97% | [5]; at 50.0 µM 96.7% | [6]; [8] 95% | [6]; at 50.0 µM 97.8%

CCOC(=O)/C=C1/C(=O)OC2C1OC1OC(C)(C)OC12 (stereo not given)
inactive: [1]; [7] 9% | [1]; at 50.0 µM 6.3% | [2]; [7] 16% | [2]; at 50.0 µM 34.8% | [3]; [7] -5% | [3]; at 50.0 µM 57% | [4]; [7] 37% | [4]; at 50.0 µM -15.1% | [5]; [7] 33% | [5]; at 50.0 µM 26.1% | [6]; [7] 7% | [6]; at 50.0 µM 54.8%
active: [1]; [8] 99% | [2]; [8] 100% | [3]; [8] 100% | [4]; [8] 100% | [5]; [8] 100% | [6]; [8] 99%
